Drawing on PubChem BioAssay (NCI), this text covers growth for 37 compounds.

Several values for one entry are separate records, joined by “and”; a condition that tells them apart may be missing. Equal values may be shown once. Compounds without any hit were thinned out: in the full panel of roughly 83,000, 20% have a hit.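 Note: values are percent growth. 100 is the growth of untreated cells, values between 100 and 0 indicate rising inhibition; between -100 and 0 indicates cell death.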 Activity calls are given as the source filed them. Rule for the calls: active = growth percent below 10; inactive = the rest.

The test system of one assay is MDA-MB-435 melanoma. Kind of assay: NCI-60 one-dose screen, 48 h (100 = growth as untreated, 0 = no growth, -100 = all killed). As to conditions: 10 µM unless noted.
With `O=C(COc1ccc(/C=C2/C(=O)Nc3ccc(Cl)cc32)cc1)Nc1ccc(Br)cc1`, the growth is -1.54% (active).

Take `CCCCNc1ccc2c3c(cccc13)C(=O)N(NCC(O)COc1ccc3c(C)cc(=O)oc3c1)C2=O` (centres undefined): the growth is 72.2% (inactive).

In the case of `COc1ccc(C(=O)c2c(N)c(C#N)cn2-c2ccc([N+](=O)[O-])cc2)cc1`, the growth is 81.1% (inactive).

For `C=CC(=O)N1CCN(c2ccc3nc4c(nc3c2C(F)(F)F)C(=O)c2ncccc2C4=O)CC1`, the growth was -71.1% (active).

As for `NC(=O)c1ccc(-c2ccc3ncnc(N4CCc5cc(F)c(Cl)cc54)c3c2)cn1`, the growth was 95.9% (inactive).

Consider `Cc1ccc2nc(NC(=O)Nc3cccc(Cl)c3)sc2c1`, for which the growth was 105% (inactive).

As to `O=C(c1ccc(Cl)cc1)C1[C@H](c2ccccc2Cl)[C@@H](c2ccccc2)NC12C(=O)Nc1ccccc12` (some centres undefined), the growth is -82.8% (active).

`CCCn1c(NC(=O)c2cccc(C(N)=O)c2)nc2ccc(CN3CCCCC3)cc21`: the growth is 93.1% (inactive).

`S=C(NCCc1ccccc1)Nc1ccc(OCc2nc3ccc(Cl)cc3[nH]2)cc1`: the growth is 36.6% (inactive).

In the case of `Cc1ccc(Cl)cc1NC(=O)Nc1nc2ccc([N+](=O)[O-])cc2s1`, the growth was -18.2% (active).

For the compound `C[C@@H]1CN(c2ccc3ncc(C#Cc4cncc(C(=O)Nc5ccc(CN6CCN(C)CC6)c(C(F)(F)F)c5)c4)n3n2)C[C@@H](C)O1`, the growth is -96.4% (active).

Regarding `O=C1C=CC(=CC=C2N(Cc3ccc4ccccc4c3)c3ccccc3N2Cc2ccc3ccccc3c2)C=C1`, the growth is 12.5% (inactive) and 8.75% (active).

`CNS(=O)(=O)N1CCc2c(Br)c3c(c(OC)c2C1CCc1ccccc1)OCO3` (centres undefined): the growth was -67.9% (active).

For the compound `Cc1ccc(Cl)cc1NC(=O)N/C(N)=N/c1nc2ccccc2s1`, the growth was -63.9% (active).

Regarding `COc1ccc(N=Nc2c(N)nn3c(N)c(C#N)c(-c4ccccc4)nc23)cc1`, the growth was 62.5% (inactive).

On to `Cc1cccc(/C=C/c2ccc(NC(=S)NCCCCN(C)C)cc2)c1`, for which the growth is -90% (active).

Take `COc1ccc(-c2cc(-c3ccccc3)c(C#N)c(=O)[nH]2)cc1S(N)(=O)=O`: the growth was 102% (inactive).

Consider `CC(C)(C)OC(=O)N1C/C(=C\c2ccc(F)cc2)C(=O)/C(=C/c2ccc(F)cc2)C1`, for which the growth is -82.6% (active).

Regarding `COc1cc(C=O)ccc1Oc1nc(Nc2ccc(F)cc2)nc(N(C)C)n1`, the growth was 71.1% (inactive) and 88.1% (inactive).

As to `N#Cc1c(-c2ccc(F)cc2)nc(SCc2ccc(F)cc2)nc1N1CCNCC1`, the growth was -84.7% (active).

As for `COc1ccc(-c2nc3ccc(-c4nnc(SCc5ccccc5)o4)cc3[nH]2)cc1OC`, the growth was 40% (inactive).

For `COc1cccc(NC(=O)c2ccc(NC(=O)CCl)s2)c1`, the growth is 2.66% (active).

Turning to `COc1ccc(/C=C/C(=O)c2ccc(S(=O)(=O)NCCNc3nc(N(C)C)nc(N4CCOCC4)n3)cc2)cc1`, the growth is 81.8% (inactive).

As for `COc1ccc(S(=O)(=O)Nc2ccc(-c3ccc4c(c3)NC(=O)/C4=C\c3ccc[nH]3)cc2)cc1OC`, the growth was 22% (inactive).

Turning to `C=CCSc1nnc(-c2ccc(-c3nc4ccc(Cl)cc4[nH]3)cc2)o1`, the growth was -22.5% (active).

With `COc1cccc(-c2ccc(/C=N/NC(=O)c3[nH]c4ccc(Br)cc4c3-c3ccccc3)s2)c1`, the growth is -51.3% (active).

`Nc1nn2c(-c3cc4cc(Br)ccc4oc3=O)ccnc2c1N=Nc1ccc(Br)cc1`: the growth is 69.5% (inactive).

For the compound `COc1cc(/C=C/C(=O)c2cnn(-c3cc(=O)[nH]c4ccccc34)c2C)cc(OC)c1OC`, the growth was 21.1% (inactive).

In the case of `COc1ccc(-c2nc3ccc(-c4nnc(SCC(=O)Nc5ccc(/C(C)=N\O)cc5)o4)cc3[nH]2)cc1`, the growth was 14.5% (inactive).

For `CCOC(=O)c1ccc(NC(=S)NC(=O)c2cccc(NC(=O)c3ccc(C)cc3)c2)cc1`, the growth is 86.1% (inactive).

Turning to `Cn1cc(-c2cc(N)n3nc(-c4c[nH]c5ccccc45)cc3n2)c2cc(F)ccc21`, the growth is 14.6% (inactive).

For `COC(=O)c1ccc(-c2c(-c3ccccc3)c(F)c3oc(C(=O)OC)c(N)c3c2-c2ccccc2)cc1`, the growth was 101% (inactive).

Consider `COc1ccc(-c2cc(C(=O)OCc3ccc(Br)cc3)nn2-c2ccc(S(C)(=O)=O)cc2)cc1OC`, for which the growth is 89.8% (inactive).

`COc1ccc2ccccc2c1/C=C1\SC(=Nc2ccc(O)cc2)NC1=O`: the growth was 10.9% (inactive).

With `COc1ccc2[nH]c(O)c(N=Nc3nc(-c4ccc(C#N)cc4)cs3)c2c1`, the growth is 67.3% (inactive).

For `Cc1ccc(C(C)C)cc1Oc1cccc(-c2c(-c3ccc(C(F)(F)F)cc3)ncn2C2CCNCC2)n1`, the growth was -93.4% (active).

Take `Cc1cc(C2(c3cc(C)c(OCC(O)CNc4c(C)n(C)n(-c5ccccc5)c4=O)cc3C(C)C)OC(=O)c3ccccc32)c(C(C)C)cc1OCC(O)CNc1c(C)n(C)n(-c2ccccc2)c1=O` (centres undefined): the growth is 12.5% (inactive).

For another assay, the system named is SW-620 colon. Described as above. Particulars: 10 µM unless noted.
For `O=C(COc1ccc(/C=C2/C(=O)Nc3ccc(Cl)cc32)cc1)Nc1ccc(Br)cc1`, the growth was 2.56% (active).

As to `CCCCNc1ccc2c3c(cccc13)C(=O)N(NCC(O)COc1ccc3c(C)cc(=O)oc3c1)C2=O` (centres undefined), the growth was 93.1% (inactive).

Take `COc1ccc(C(=O)c2c(N)c(C#N)cn2-c2ccc([N+](=O)[O-])cc2)cc1`: the growth was 105% (inactive).

As for `C=CC(=O)N1CCN(c2ccc3nc4c(nc3c2C(F)(F)F)C(=O)c2ncccc2C4=O)CC1`, the growth is 4.1% (active).

As for `NC(=O)c1ccc(-c2ccc3ncnc(N4CCc5cc(F)c(Cl)cc54)c3c2)cn1`, the growth was 94.2% (inactive).

`Cc1ccc2nc(NC(=O)Nc3cccc(Cl)c3)sc2c1`: the growth is 106% (inactive).

On to `O=C(c1ccc(Cl)cc1)C1[C@H](c2ccccc2Cl)[C@@H](c2ccccc2)NC12C(=O)Nc1ccccc12` (some centres undefined), for which the growth is -5.33% (active).

Consider `CCCn1c(NC(=O)c2cccc(C(N)=O)c2)nc2ccc(CN3CCCCC3)cc21`, for which the growth was 109% (inactive).

`S=C(NCCc1ccccc1)Nc1ccc(OCc2nc3ccc(Cl)cc3[nH]2)cc1`: the growth is 37% (inactive).

For `Cc1ccc(Cl)cc1NC(=O)Nc1nc2ccc([N+](=O)[O-])cc2s1`, the growth was -21.9% (active).

Take `C[C@@H]1CN(c2ccc3ncc(C#Cc4cncc(C(=O)Nc5ccc(CN6CCN(C)CC6)c(C(F)(F)F)c5)c4)n3n2)C[C@@H](C)O1`: the growth is -84.2% (active).

As to `O=C1C=CC(=CC=C2N(Cc3ccc4ccccc4c3)c3ccccc3N2Cc2ccc3ccccc3c2)C=C1`, the growth is 29.1% (inactive) and 19.4% (inactive).

Regarding `CNS(=O)(=O)N1CCc2c(Br)c3c(c(OC)c2C1CCc1ccccc1)OCO3` (centres undefined), the growth is 8.53% (active).

With `Cc1ccc(Cl)cc1NC(=O)N/C(N)=N/c1nc2ccccc2s1`, the growth is 1.84% (active).

As to `COc1ccc(N=Nc2c(N)nn3c(N)c(C#N)c(-c4ccccc4)nc23)cc1`, the growth is 66.2% (inactive).

As for `Cc1cccc(/C=C/c2ccc(NC(=S)NCCCCN(C)C)cc2)c1`, the growth was -85.3% (active).

Turning to `COc1ccc(-c2cc(-c3ccccc3)c(C#N)c(=O)[nH]2)cc1S(N)(=O)=O`, the growth was 102% (inactive).

Regarding `CC(C)(C)OC(=O)N1C/C(=C\c2ccc(F)cc2)C(=O)/C(=C/c2ccc(F)cc2)C1`, the growth is -67.7% (active).

Regarding `COc1cc(C=O)ccc1Oc1nc(Nc2ccc(F)cc2)nc(N(C)C)n1`, the growth was 94.4% (inactive) and 50.4% (inactive).

For `N#Cc1c(-c2ccc(F)cc2)nc(SCc2ccc(F)cc2)nc1N1CCNCC1`, the growth was -83.7% (active).

Take `COc1ccc(-c2nc3ccc(-c4nnc(SCc5ccccc5)o4)cc3[nH]2)cc1OC`: the growth was 15.9% (inactive).

As to `COc1cccc(NC(=O)c2ccc(NC(=O)CCl)s2)c1`, the growth was 3.86% (active).

As to `COc1ccc(/C=C/C(=O)c2ccc(S(=O)(=O)NCCNc3nc(N(C)C)nc(N4CCOCC4)n3)cc2)cc1`, the growth is 68.7% (inactive).

In the case of `COc1ccc(S(=O)(=O)Nc2ccc(-c3ccc4c(c3)NC(=O)/C4=C\c3ccc[nH]3)cc2)cc1OC`, the growth was 16.1% (inactive).

On to `C=CCSc1nnc(-c2ccc(-c3nc4ccc(Cl)cc4[nH]3)cc2)o1`, for which the growth is 27.8% (inactive).

As for `COc1cccc(-c2ccc(/C=N/NC(=O)c3[nH]c4ccc(Br)cc4c3-c3ccccc3)s2)c1`, the growth is 20.4% (inactive).

`Nc1nn2c(-c3cc4cc(Br)ccc4oc3=O)ccnc2c1N=Nc1ccc(Br)cc1`: the growth is 43.2% (inactive).

Consider `COc1cc(/C=C/C(=O)c2cnn(-c3cc(=O)[nH]c4ccccc34)c2C)cc(OC)c1OC`, for which the growth was 24.4% (inactive).

Take `COc1ccc(-c2nc3ccc(-c4nnc(SCC(=O)Nc5ccc(/C(C)=N\O)cc5)o4)cc3[nH]2)cc1`: the growth is 96.2% (inactive).

Consider `CCOC(=O)c1ccc(NC(=S)NC(=O)c2cccc(NC(=O)c3ccc(C)cc3)c2)cc1`, for which the growth was 68.2% (inactive).

Turning to `Cn1cc(-c2cc(N)n3nc(-c4c[nH]c5ccccc45)cc3n2)c2cc(F)ccc21`, the growth was -76.8% (active).

Turning to `COC(=O)c1ccc(-c2c(-c3ccccc3)c(F)c3oc(C(=O)OC)c(N)c3c2-c2ccccc2)cc1`, the growth was 87.1% (inactive).

On to `COc1ccc(-c2cc(C(=O)OCc3ccc(Br)cc3)nn2-c2ccc(S(C)(=O)=O)cc2)cc1OC`, for which the growth is 99.2% (inactive).

For `COc1ccc2ccccc2c1/C=C1\SC(=Nc2ccc(O)cc2)NC1=O`, the growth is 35.4% (inactive).

`COc1ccc2[nH]c(O)c(N=Nc3nc(-c4ccc(C#N)cc4)cs3)c2c1`: the growth is 63.3% (inactive).

On to `Cc1ccc(C(C)C)cc1Oc1cccc(-c2c(-c3ccc(C(F)(F)F)cc3)ncn2C2CCNCC2)n1`, for which the growth was -85.5% (active).

Take `Cc1cc(C2(c3cc(C)c(OCC(O)CNc4c(C)n(C)n(-c5ccccc5)c4=O)cc3C(C)C)OC(=O)c3ccccc32)c(C(C)C)cc1OCC(O)CNc1c(C)n(C)n(-c2ccccc2)c1=O` (centres undefined): the growth was 18.4% (inactive).
